# ± gives the standard deviation of the averaged measurements. In all, about 33,000 sequences were measured (“E-score (rank enrichment, -0.5 to 0.5)”: median about -0.0075, highest 2% from about 0.23 on). Only a selection was taken, and the highest values are over-represented in it overall.
# System: WT Max(13-93) synthetic (M65Nle)
# Assay: PBM 8-mer E-score (E-score (rank enrichment, -0.5 to 0.5)); higher = stronger preferential binding
# Protocol: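 Protein binding microarray (universal PBM chip covering all 10-mers in fixed probe flanks) with chemically synthesized human Max(13-93) bHLH-LZ analogs (not full-length Max) bearing noncanonical residues (hArg, Tha, Aib, Nle at 65) and aromatic Cys staples. Read-out per 8-mer (and its reverse complement): E-score (rank-based enrichment, -0.5 to 0.5) and Z-score of median probe intensity.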
row,Sequence,PBM 8-mer E-score
1,AACACGCG,0.3 ± 0.08
2,ATAACGTA,0.203 ± 0.091
3,GTCAAGAA,0.12 ± 0.082
4,ATGTTTAG,0.278 ± 0.063
5,ATGTGTGA,0.18 ± 0.12
6,CCTCACAC,-0.0382 ± 0.027
7,GATACCAA,-0.0524 ± 0.022
8,CATCTTTA,-0.0556 ± 0.15
9,CAATTATA,0.137 ± 0.059
10,CCTCCCCC,-0.0244 ± 0.2
11,AACATGGG,0.231 ± 0.047
12,GCTGGCCA,-0.0533 ± 0.076
13,ACACGTGG,0.4934 ± 0.00068
14,AGATACAG,0.134 ± 0.061
15,CCCGCCCA,0.183 ± 0.043
16,AATAATGA,0.259 ± 0.073
17,ATGCATCG,0.0483 ± 0.15
18,ATCCTAAC,0.133 ± 0.071
19,GATGAATA,0.272 ± 0.022
20,CCGTGTAA,-0.00838 ± 0.1
21,AGCACATC,0.0162 ± 0.041
22,GTTGTTTA,0.212 ± 0.071
23,ATCACGCA,0.0746 ± 0.08
24,AAGGCATG,0.207 ± 0.081
25,TACATACA,0.275 ± 0.015

row,Sequence,PBM 8-mer E-score
1,ACGACCAA,-0.0717 ± 0.22
2,CTATGACA,0.0275 ± 0.077
3,AACACAGG,-0.0563 ± 0.091
4,ACATTGTG,0.26 ± 0.054
5,CCGAAAGA,-0.0212 ± 0.033
6,AAAAAACA,0.158 ± 0.071
7,AACACATA,0.263 ± 0.084
8,CCGATTAG,0.0704 ± 0.0021
9,CCGTCTGC,-0.0961 ± 0.0095
10,CAGCATGA,0.128 ± 0.022
11,CGTTAACA,-0.00101 ± 0.057
12,AGAAAAGC,0.121 ± 0.075
13,GAACATGC,0.164 ± 0.015
14,CTTGTAGA,-0.146 ± 0.15
15,CTTTCCAC,0.196 ± 0.17
16,CGTTCGAC,-0.123 ± 0.034
17,AACCATGG,0.0463 ± 0.13
18,ATGGACAA,0.0228 ± 0.022
19,CACAGGTA,0.11 ± 0.061
20,CATTTATA,0.192 ± 0.047
21,CTGCGTGC,-0.0949 ± 0.0091
22,ATACTCCC,0.0233 ± 0.061
23,TTGAAAAA,0.234 ± 0.043
24,ATGTGTTA,0.275 ± 0.015
25,ACGTTTTG,0.101 ± 0.09

row,Sequence,PBM 8-mer E-score
1,AATCTGTC,0.0805 ± 0.0072
2,ATTTAATA,0.23 ± 0.013
3,CCGCGTGA,0.172 ± 0.0086
4,CCAATCAC,0.158 ± 0.025
5,TGTGTCAA,0.254 ± 0.011
6,CCCTCCCA,0.262 ± 0.0086
7,TATATACA,0.0403 ± 0.021
8,CTAACGCA,0.12 ± 0.0043
9,TTAGAGAA,-0.00786 ± 0.18
10,TCGTGGAA,0.163 ± 0.02
11,CCCATGGG,-0.0583 ± 0.12
12,AATCATCT,-0.0255 ± 0.056
13,ATTAACAA,0.289 ± 0.057
14,CTGCGAAC,-0.0246 ± 0.099
15,GTGTTATA,0.215 ± 0.0088
16,AAGCGGCC,-0.276 ± 0.054
17,ATCAAACA,0.238 ± 0.041
18,GCGGTGAC,-0.146 ± 0.14
19,AGGAGCAT,0.00459 ± 0.16
20,CGATCGAG,-0.26 ± 0.069
21,ATGGAGCC,-0.159 ± 0.086
22,ATTTCAAG,0.112 ± 0.2
23,ACTCGGTG,-0.111 ± 0.026
24,ACTATATC,0.21 ± 0.015
25,AGCAGCTA,-0.199 ± 0.04

row,Sequence,PBM 8-mer E-score
1,GGCGGGGA,0.303 ± 0.031
2,AGGTGGGG,0.0712 ± 0.15
3,ATATGATG,0.19 ± 0.03
4,CAAAACGA,0.0654 ± 0.066
5,ACACATGG,0.357 ± 0.034
6,GCTAAACC,-0.212 ± 0.15
7,TGTATTAA,0.173 ± 0.026
8,ATGTTTCC,0.225 ± 0.092
9,GTGTCTGA,0.00783 ± 0.11
10,TCAAATCA,0.0295 ± 0.016
11,AACGCAGT,-0.173 ± 0.062
12,ACAAAATA,0.209 ± 0.054
13,ACATTATA,0.158 ± 0.0021
14,AAGCGTAG,-0.0452 ± 0.033
15,ATAACGTG,0.261 ± 0.046
16,AAATATAG,0.238 ± 0.099
17,GGCAGATA,0.116 ± 0.062
18,CATGTGGA,0.324 ± 0.032
19,CTGCATTA,0.0253 ± 0.0015
20,GAGCATGC,0.249 ± 0.018
21,AACCATGC,0.162 ± 0.018
22,CGGTGACA,-0.162 ± 0.13
23,TGTAAACA,0.237 ± 0.079
24,ACACGCAT,0.159 ± 0.043
25,GTTTGATA,0.157 ± 0.13

row,Sequence,PBM 8-mer E-score
1,ACATCATG,-0.0233 ± 0.006
2,GCACGTTA,0.194 ± 0.078
3,ACCCACGT,0.359 ± 0.02
4,ACGCACGA,0.143 ± 0.032
5,ATCACGTA,0.174 ± 0.1
6,ACTATTAA,0.133 ± 0.0048
7,ACCACGTC,0.0378 ± 0.15
8,CGATTATC,-0.178 ± 0.066
9,ATATGTGA,0.278 ± 0.14
10,AATGGTTA,0.147 ± 0.038
11,TGACGCCA,-0.0607 ± 0.033
12,ATCAACAG,0.106 ± 0.018
13,AATGGCAT,0.16 ± 0.14
14,GCCACTGA,-0.158 ± 0.074
15,AAACCCAG,-0.00534 ± 0.0017
16,AATGCAAG,0.117 ± 0.074
17,CTTGCCAA,0.0438 ± 0.04
18,CATGCCCA,0.00676 ± 0.079
19,AATATTAT,0.285 ± 0.026
20,ATTCTAAG,0.0595 ± 0.006
21,CACATGCA,0.305 ± 0.031
22,AAAGCATT,0.14 ± 0.0086
23,ATCATAAG,0.172 ± 0.039
24,AAAAATAA,0.0936 ± 0.097
25,AGGGTAGA,-0.0604 ± 0.015

row,Sequence,PBM 8-mer E-score
1,CCGTTATA,0.132 ± 0.018
2,GTCTTTAA,0.0691 ± 0.12
3,ACGTGGAA,0.271 ± 0.053
4,CAATATGA,0.183 ± 0.027
5,ATGCGCAT,0.285 ± 0.06
6,TGAATAAA,0.305 ± 0.013
7,ACCACATC,0.0678 ± 0.067
8,GACTTCTA,-0.0184 ± 0.13
9,CTATTTAA,0.0374 ± 0.0014
10,GGTTTGAA,0.145 ± 0.0079
11,CAGAGTGC,-0.201 ± 0.058
12,ACCGCGTC,-0.117 ± 0.08
13,CACGTGAG,0.404 ± 0.019
14,ACGGGCTC,-0.297 ± 0.085
15,TATTTGAA,0.0846 ± 0.018
16,AAATAAGT,0.126 ± 0.0013
17,CAGAGCGA,-0.0911 ± 0.044
18,CCCCTCCG,0.044 ± 0.086
19,CAAACATG,0.17 ± 0.13
20,CGGAACAC,-0.0883 ± 0.0097
21,TCACACGA,0.0202 ± 0.039
22,CACATGTG,0.435 ± 0.007
23,TATTAATA,0.19 ± 0.021
24,CTACCCGC,-0.143 ± 0.13
25,ACACTTAT,0.0681 ± 0.02

row,Sequence,PBM 8-mer E-score
1,GCGGCCGA,-0.21 ± 0.09
2,CCGCTGAC,-0.231 ± 0.04
3,ATAAGTTA,0.258 ± 0.062
4,ACATGCGG,0.14 ± 0.056
5,CCGTGTCC,-0.00903 ± 0.072
6,AGATGCGG,-0.0543 ± 0.14
7,AGCATGCT,0.165 ± 0.028
8,AGAATGCC,-0.0707 ± 0.0056
9,CCGTGCGC,0.0359 ± 0.14
10,AACCAGCA,-0.0798 ± 0.12
11,ATATATCC,0.237 ± 0.064
12,AGGAGCAA,-0.034 ± 0.032
13,ACGCACAA,0.0902 ± 0.052
14,CTACACGA,-0.00142 ± 0.052
15,ACTGCATG,0.0467 ± 0.031
16,AGATAATG,0.241 ± 0.012
17,CCGTCTAC,0.0424 ± 0.084
18,ATACTAAC,0.159 ± 0.022
19,ATTAACGG,0.153 ± 0.089
20,CAAACACA,0.2434 ± 0.00028
21,AACGCTCG,-0.131 ± 0.017
22,GGAGTTCA,0.024 ± 0.016

# Reference: the supplement of paper PMC12636033
